# How the values were obtained:
# Assay in all cases: PBM binding z-score (relative to random genomic background probes); higher = stronger binding; sequences stand for … in GC…GCGATTGACAGCGTAGAATGAAGG
# [1] = test system: FXR:RXRa (NR concentration 270 nM, RXRa partner concentration 90 nM)
# Outline: (§1)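 Probes were double-stranded and carried 34-nt variable regions with direct-repeat seeds, single-nucleotide variants, half-site ablations and random human genomic background sequences, printed on custom Agilent 4×180K protein-binding microarrays. Arrays were incubated 1 h with ligand-free nuclear receptor dimers in PBS pH 7.4, 2% milk, 0.02% Triton X-100, 1 mM DTT, 0.2 mg/mL BSA and 0.4 mg/ml salmon testes DNA. Antibodies against each partner (one per run) detected binding, and scanned fluorescence was regression-normalized. Binding z-scores use the random background probes as reference.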
# [2] = test system: LXRa:RXRa (NR concentration 270 nM, RXRa partner concentration 90 nM)
# Outline: as §1
# [3] = test system: LXRa homodimer (NR concentration 270 nM)
# Outline: as §1
# [4] = test system: LXRb:RXRa (NR concentration 270 nM, RXRa partner concentration 90 nM)
# Outline: as §1
# [5] = test system: LXRb homodimer (NR concentration 270 nM)
# Outline: as §1
# [6] = test system: PPARa:RXRa (NR concentration 270 nM, RXRa partner concentration 90 nM)
# Outline: as §1
# [7] = test system: PPARg:RXRa (NR concentration 180 nM, RXRa partner concentration 90 nM)
# Outline: as §1
# [8] = test system: PPARg:RXRa 270nM:90nM, anti-RXR (NR concentration 270 nM, RXRa partner concentration 90 nM)
# Outline: as §1
# [9] = test system: PPARg:RXRa 30nM:10nM, anti-RXR (NR concentration 30 nM, RXRa partner concentration 10 nM)
# Outline: as §1
# [10] = test system: PPARg:RXRa 90nM:30nM, anti-RXR (NR concentration 90 nM, RXRa partner concentration 30 nM)
# Outline: as §1
# [11] = test system: PPARg:RXRa DBDmut IVT, anti-RXR (DBD mutation: RXRa K156A/R161A, NR concentration 270 nM, RXRa partner concentration 90 nM)
# Outline: as §1
# [12] = test system: PPARg:RXRa IVT, anti-PPARg (NR concentration 270 nM, RXRa partner concentration 90 nM)
# Outline: as §1
# [13] = test system: PPARg DBDmut:RXRa IVT, anti-PPARg (DBD mutation: PPARg1 K132A/R137A, NR concentration 270 nM, RXRa partner concentration 90 nM)
# Outline: as §1
# [14] = test system: PPARg DBDmut IVT, anti-PPARg (DBD mutation: PPARg1 K132A/R137A, NR concentration 270 nM)
# Outline: as §1
# [15] = test system: PPARg homodimer (NR concentration 180 nM)
# Outline: as §1
# [16] = test system: PXR:RXRa (NR concentration 270 nM, RXRa partner concentration 90 nM)
# Outline: as §1
# [17] = test system: PXR homodimer (NR concentration 270 nM)
# Outline: as §1
# [18] = test system: RARa:RXR (NR concentration 270 nM, RXRa partner concentration 90 nM)
# Outline: as §1
# [19] = test system: RARa homodimer (NR concentration 270 nM)
# Outline: as §1
# [20] = test system: RARb:RXRa (NR concentration 270 nM, RXRa partner concentration 90 nM)
# Outline: as §1
Sequence,PBM binding z-score [1],PBM binding z-score [2],PBM binding z-score [3],PBM binding z-score [4],PBM binding z-score [5],PBM binding z-score [6],PBM binding z-score [7],PBM binding z-score [8],PBM binding z-score [9],PBM binding z-score [10],PBM binding z-score [11],PBM binding z-score [12],PBM binding z-score [13],PBM binding z-score [14],PBM binding z-score [15],PBM binding z-score [16],PBM binding z-score [17],PBM binding z-score [18],PBM binding z-score [19],PBM binding z-score [20]
ATCTCTAGGTAACGAAGTTCAGTGAATGCCGAAC,0.145,0.276,0.427,0.411,0.414,0.915,0.812,1.02,0.0863,0.766,3.22,2.82,0.456,0.901,0.161,1.14,0.916,0.507,0.64,1.14
GCTGCTAGATCAACTGATGGTCAGCTAAAGCTCG,-0.351,-0.658,-0.708,-0.94,-1.09,-0.675,-0.337,-0.606,-0.466,-0.434,-0.127,-0.576,-0.911,-0.65,-0.483,-0.788,-0.885,-0.512,-1.53,-0.39
CGTCCAAGGTCATAGGAGGTCTGTGAAGACAGAT,7.54,5.3,0.925,4.01,0.481,5.64,4.98,5.2,1.89,3.88,2.76,3.51,0.436,0.0298,2.07,4.86,1.09,4.27,0.26,5.05
GGAACGCGGGCAAGTTGATAGCAGAGTTTGATGG,-0.639,-0.548,-0.597,-1.24,-0.732,-0.903,0.256,-0.889,-0.573,-0.957,-0.223,-0.448,-0.461,-1.56,-0.831,-0.588,-0.209,-0.839,-1.25,0.294
TCTTGTAGGTCAACAGGAGGTTAAGAAAGATCGA,5.53,4.75,1.77,3.93,1.27,5.74,7.68,6.79,5.3,6.38,6.99,8.17,2.81,3.87,2.63,3.9,-0.245,4.71,0.468,4.57
CCTAGCAGGCCAATCTGGGCCACTCAAGGCTTGA,-0.284,-0.644,-0.799,-1.18,-1.02,0.492,-0.0153,-0.364,-1.32,-1.08,2.99,2.85,-0.703,-1.73,-0.99,-1.04,-1.05,-1.11,-0.723,0.0812
TCGAGTAGGTTACCAATGGGGCATTCAGCTTTCT,0.0683,1.23,-0.798,0.966,-0.683,1.26,0.191,1.15,1.14,1.11,3.39,2.58,-0.0498,-0.456,-0.375,0.171,-0.622,0.273,-0.0206,0.992
TGAATGAGGTTAAGGATCAGGGAACGTGGCGTCG,1.99,1.74,-0.343,1.01,0.386,3.28,3.12,4.57,2.71,4.12,1.6,2.61,0.781,-0.105,0.99,1.08,-0.0179,2.08,0.367,2.03

# Reference: the supplement of paper PMC6555819
